EBV LMP1 NFkB: inhibitors of Epstein-Barr LMP1-induced NF-kappaB reporter; LMP1-induced NF-kappaB luciferase reporter cells, luminescence; inhibition, % at 12.5 µM; 350,000 tested, 0.69% active; AID 504558; in the data active = inhibition above about 41%
EWS-Fli inh: EWS/Fli transcriptional activity inhibition. AID 651661. inhibition, % at 12.6 µM. 350,000 tested, 0.67% active. A673 NR0B1-luciferase reporter, viability-normalised;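 active = mean inhibition of at least 50% after viability correction, with every replicate also passing that limit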;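 note: firefly luciferase signal divided by Alamar Blue viability fluorescence both relative to DMSO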
PAX8 reporter: inhibitors of PAX8 transcriptional activity in RMG-I cells; inhibition, % at 12.6 µM; 360,000 tested, 1.2% active; RMG-I TPO-luciferase reporter, SteadyGlo, 24 h;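 active = mean replicate inhibition at least 60% with every replicate also reaching 60%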;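 note: luciferase light reporting Pax8 driven TPO promoter activity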
TROY NFkB inh: blocks TROY-dependent signaling in reporter cells. Q293 LMP1-TROYcd NF-kB luciferase reporter, 4 h. 360,000 tested, 0.98% active. inhibition, % at 10 µM. AID 1347056;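 active = compounds whose plate-normalised and pattern-corrected inhibition of the luciferase reporter signal at the single screening dose is 50% or more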
LGR2 antag: inhibitors of bursicon-induced Drosophila LGR2 receptor cAMP signaling; HEK293 LGR2, CRE-luciferase, bursicon-stimulated, 4 h; inhibition, % at 9.99 µM; 380,000 tested, 0.35% active; AID 720647;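 active = drop in luminescence signal, shown as inhibition above about 50% in the replicate tests, limit read from the data, passing the limit was not always enough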;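 note: agonist challenge used bursicon conditioned medium at about half maximal strength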
TWEAK Fn14 block: TWEAK-Fn14 signaling inhibition | TWEAK-stimulated Fn14 reporter cells, luciferase luminescence, 8 h | inhibition, % at 10 µM | 360,000 tested, 2% active | AID 1159606; in the data active = inhibition above about 50%
Hits are given with their value; i = inactive; ? = inconclusive; nt = no result given. Most compounds without a hit are left out; they make up all but 3.2% or so of the library.

SMILES	EBV LMP1 NFkB	EWS-Fli inh	PAX8 reporter	TROY NFkB inh	LGR2 antag	TWEAK Fn14 block
O=C(Nc1cccc(S(=O)(=O)N2CCOCC2)c1)c1ccc(Cl)nc1	i	i	i	i	i	i
CO[C@@H]1CN(C)C(=O)c2cc(NC(C)=O)ccc2OC[C@@H](C)N(Cc2ccccc2F)C[C@H]1C	nt	i	nt	nt	i	nt
COc1cc(C(=O)NC2CCN(C)CC2)ccc1Nc1ncc2c(n1)N(C1CCCC1)CCC(=O)N2C(C)C	i	nt	nt	i	nt	i
COc1ccc(OC)c2sc(N(CCCN(C)C)C(=O)CCS(=O)(=O)c3ccccc3)nc12	i	i	108	i	i	53
Cc1noc(C)c1NC(=O)Nc1cccc2c1O[C@@H](CN(C)Cc1ccc(Oc3ccccc3)cc1)[C@H](C)CN([C@@H](C)CO)C2=O	nt	i	nt	nt	i	nt
CC(C)(C)OC(=O)NCc1ccc(CNC(=O)c2ncn(Cc3ccccc3)c2C(=O)NCc2ccc(CNC(=O)OC(C)(C)C)cc2)cc1	i	i	i	i	nt	i
CC(=O)c1ccc2c(c1)OCCOCCOCCOCCOCCO2	nt	i	i	i	i	87.4
COc1cc(/C=C2\N=C(C)OC2=O)cc(Cl)c1OC(C)=O	i	i	i	i	i	i
C[C@H](CO)N1C[C@H](C)[C@@H](CN(C)C(=O)Nc2ccccc2)Oc2ncc(Br)cc2C1=O	nt	i	nt	nt	i	nt
COc1cccc(S(=O)(=O)N2[C@@H]3CNC[C@H]2C3c2ccc(-c3ccc(C(=O)N(C)C)cc3)cc2)c1 (stereo not given in full)	nt	i	i	nt	i	nt
CC1CCN(c2c(NCc3ccc(C(=O)N4CCc5ccccc54)cc3)c(=O)c2=O)CC1	i	53	i	i	nt	i
COc1ccc(C2c3sc(=O)[nH]c3SC3C4CCC(C4)C23)cc1 (stereo not given)	i	nt	nt	nt	nt	64
C[C@@H]1CN([C@H](C)CO)S(=O)(=O)c2ccc(C#CC3(O)CCCC3)cc2O[C@@H]1CN(C)C(=O)Cc1ccncc1	nt	i	i	nt	i	nt
COc1ccc(COc2cc(-c3cccc(OC)c3)nc3ccc(NC(=O)c4cccnc4)cc23)cc1	i	i	65	i	i	i
CCc1ccc(/C=C/c2c[nH]c3ccccc23)[n+](CC)c1	i	i	67	i	i	i
C=C1CC(COc2ccc3c(C)c(Cl)c(=O)oc3c2)(c2ccccc2)OC1=O (stereo not given)	i	?	100	76	49	83
COc1ccc(Cn2c(O)c(C=Nc3ccccc3C(=O)O)c3ccccc3c2=O)cc1	43.5	i	i	52.0	i	i
CC(=O)Nc1cccc(-c2nc3ccccc3[nH]2)c1	i	i	i	i	nt	i
Cc1cccc(-c2ccc([C@H]3[C@@H](CO)N4CCCCN(C(=O)c5ccncc5)C[C@H]34)cc2)c1	nt	i	i	nt	i	nt
O=Cc1ccc(-c2cccs2)s1	75.9	i	i	i	?	i
O=[N+]([O-])c1ccc(Sc2nccn2Cc2ccccc2)c([N+](=O)[O-])c1	i	i	nt	i	i	69.5
COc1ccc(S(=O)(=O)N2CCCC2C(=O)Nc2ccc(C)cc2)cc1 (stereo not given)	i	nt	i	i	nt	i
CS(=O)(=O)n1nc(OC(=O)c2cc(Br)ccc2Cl)cc1N	i	i	i	i	i	i
COc1ccc(NS(=O)(=O)c2cc(NC(=O)c3nn(C)c(=O)c4ccccc34)ccc2OC)cc1	i	i	i	i	i	53
C[C@@H]1CN([C@H](C)CO)S(=O)(=O)c2ccc(-c3ccc(C#N)cc3)cc2O[C@H]1CN(C)Cc1ccccn1	nt	53	65	nt	i	nt
CNC[C@@H]1Oc2ccc(NC(=O)CCN3CCOCC3)cc2CC(=O)N([C@@H](C)CO)C[C@H]1C	nt	i	i	nt	i	nt
CNC[C@H]1Oc2c(NC(=O)Nc3ccc(OC)cc3)cccc2C(=O)N([C@H](C)CO)C[C@@H]1C	nt	i	i	nt	i	nt
Cc1c(C(=O)OCC2CCCO2)[nH]c2c1C(=O)CC(c1ccco1)C2 (stereo not given)	i	nt	nt	i	nt	i
CCC(C)(C)NC(=O)/C=C/c1cnc2ccccc2n1	i	i	i	i	i	i
COc1ccc(S(=O)(=O)Nc2ccc3c(c2)C(=O)N([C@H](C)CO)C[C@H](C)[C@@H](CN(C)Cc2ccc(Cl)c(Cl)c2)OCCCC[C@@H](C)O3)cc1	nt	i	94	nt	i	nt
